Out of some 39,000 compounds screened, about 3,300 (8.5%) were called active. The sample as a whole holds a higher share of actives than the screen did.
Tested on: HepG2
Test: cytotoxicity call (relative viability < 0.9)
Settings: 10 µM

SMILES	cytotoxicity call
C[C@H](CO)N1C[C@H](C)[C@H](CN(C)S(=O)(=O)c2cccs2)OCCCC[C@H](C)Oc2ccc(NC(=O)C3CCCCC3)cc2C1=O	inactive
CCC(=C(CC)c1ccc(O)cc1)c1ccc(O)cc1	active
C[C@H](CO)N1C[C@H](C)[C@@H](CN(C)C(=O)c2ccccn2)Oc2cc(Br)ccc2S1(=O)=O	inactive
O=C(C[C@@H]1CC[C@@H](NC(=O)C2CC2)[C@@H](CO)O1)NCCCN1CCOCC1	inactive
O=C(NC1CC1)[C@@H]1c2ccccc2C(=O)N(Cc2cc(C(F)(F)F)cc(C(F)(F)F)c2)[C@H]1c1ccc(CO)cc1	inactive
C[C@H](CO)N1C[C@H](C)[C@@H](CN(C)C(=O)Nc2ccc(C(F)(F)F)cc2)Oc2ccc(NC(=O)Cn3cnnn3)cc2CC1=O	inactive
CC(C)C[C@H](NC(=O)[C@H](CCc1ccccc1)NC(=O)CN1CCOCC1)C(=O)N[C@@H](Cc1ccccc1)C(=O)N[C@@H](CC(C)C)C(=O)[C@@]1(C)CO1	active
Cc1cc(=O)n2c(C)nnc2[nH]1	inactive
Cc1cc(OCCCS(C)(=O)=O)cc(C)c1-c1cccc(COc2ccc3c(c2)OC[C@H]3CC(=O)O)c1	active
C[C@@H]1CCCCO[C@@H](CN(C)S(=O)(=O)c2cn(C)cn2)[C@@H](C)CN([C@H](C)CO)C(=O)c2cc(NC(=O)c3ccncc3)ccc2O1	inactive
O=C(C[C@@H]1C[C@@H]2c3cc(NC(=O)c4ccc5c(c4)OCO5)ccc3O[C@@H]2[C@H](CO)O1)NCc1cccnc1	inactive
CCCNC(=O)COc1cccc([C@@H](CCc2ccc(OC)c(OC)c2)OC(=O)[C@@H]2CCCCN2C(=O)C(=O)C(C)(C)CC)c1	active
CN1N=C(N)c2cn([C@@H]3O[C@H](COP(=O)(O)O)[C@@H](O)[C@H]3O)c3ncnc1c23	inactive
C[C@@H]1CCCCO[C@@H](CN(C)S(=O)(=O)c2cccs2)[C@@H](C)CN([C@H](C)CO)C(=O)c2cc(NC(=O)Nc3cccc4ccccc34)ccc2O1	inactive
C[C@H]1CN([C@@H](C)CO)C(=O)c2cc(NC(=O)Nc3cccc4ccccc34)ccc2O[C@H]1CN(C)C(=O)Nc1ccc(F)cc1	inactive
O=C(C[C@@H]1CC[C@H]2[C@@H](COC[C@@H](O)CN2C(=O)Nc2ccc(Cl)c(Cl)c2)O1)NCc1ccncc1	inactive
COc1ccc(CN(C)C[C@H]2OCCCC[C@H](C)Oc3ccc(NC(=O)NC4CCCCC4)cc3C(=O)N([C@H](C)CO)C[C@H]2C)cc1	inactive
Cc1noc(C)c1S(=O)(=O)Nc1ccc2c(c1)CC(=O)N([C@@H](C)CO)C[C@@H](C)[C@H](CN(C)C(=O)Nc1ccccc1)O2	inactive
C[C@H](CO)N1C[C@H](C)[C@@H](CN(C)C(=O)C2CC2)Oc2ncc(-c3ccc(C(=O)N(C)C)cc3)cc2C1=O	inactive
C[C@@H]1CN([C@H](C)CO)C(=O)CCCn2cc(nn2)CO[C@@H]1CN(C)S(=O)(=O)c1ccccc1C#N	inactive
CNC1C(OC2C(OC3C(O)C(O)C(NC(=N)N)C(O)C3NC(=N)N)OC(C)C2(O)C=O)OC(CO)C(O)C1O.O=S(=O)(O)O (centres undefined) [STREPTOMYCIN SULFATE [5mM; 10% aq DMSO + 5mM ethanolamine] ]	inactive
CO[C@H](CN(C)S(=O)(=O)c1cccc(Cl)c1)[C@@H](C)CN([C@@H](C)CO)S(=O)(=O)c1ccc(Cl)cc1	inactive

SMILES	cytotoxicity call
C[C@H](CO)N1C[C@H](C)[C@H](CN(C)C(=O)Nc2ccccc2)Oc2ccc(NS(=O)(=O)c3cn(C)cn3)cc2C1=O	active
Oc1cc(O)cc(O)c1	inactive
C[C@@H]1CN([C@H](C)CO)C(=O)c2cc(NC(=O)Nc3ccc(C(F)(F)F)cc3)ccc2O[C@@H]1CN(C)C(=O)Nc1ccc2c(c1)OCO2	inactive
CN(C)CC#Cc1ccc([C@@H]2[C@H](CO)N3CCCCN(C(=O)CN(C)C)C[C@@H]23)cc1	inactive
C[C@H]1CN([C@@H](C)CO)C(=O)c2cc(NC(=O)Cc3ccccc3)ccc2O[C@@H]1CN(C)Cc1ccc(Oc2ccccc2)cc1	active
COc1cccc(NC(=O)N(C)C[C@@H]2Oc3cc(C#Cc4ccncc4)ccc3S(=O)(=O)N([C@H](C)CO)C[C@@H]2C)c1	active
C[C@@H]1CN([C@@H](C)CO)C(=O)c2cccc(NC(=O)Nc3ccc(C(F)(F)F)cc3)c2O[C@H]1CN(C)Cc1ccc(-c2ccccc2)cc1	inactive
COc1ccc(NC(=O)Nc2ccc3c(c2)CC(=O)N([C@@H](C)CO)C[C@H](C)[C@@H](CN(C)C(=O)Nc2cccc4ccccc24)O3)cc1	inactive
C[C@H](CO)N1C[C@H](C)[C@H](CN(C)C(=O)C2CCOCC2)Oc2cc(-c3ccc(F)cc3)ccc2S1(=O)=O	inactive
C[C@@H]1CN([C@H](C)CO)C(=O)Cc2cc(NC(=O)Nc3ccc(C(F)(F)F)cc3)ccc2O[C@@H]1CN(C)C(=O)Nc1ccc(F)cc1	active
C[C@@H]1CN([C@H](C)CO)C(=O)c2cc(NS(=O)(=O)c3ccccc3)ccc2O[C@@H](C)CCCCO[C@H]1CN(C)C(=O)C1CCCCC1	inactive
CC(C)CC#Cc1cnc2c(c1)C(=O)N([C@H](C)CO)C[C@@H](C)[C@@H](CN(C)S(=O)(=O)c1ccccc1)O2	inactive
C[C@@H]1CCCCO[C@@H](CN(C)C(=O)NC2CCCCC2)[C@H](C)CN([C@@H](C)CO)C(=O)c2cc(NC(=O)c3ccncc3)ccc2O1	inactive
C[C@@H]1CN([C@H](C)CO)C(=O)c2cc(C3=CCCC3)cnc2O[C@H]1CN(C)C(=O)Nc1ccc(C(F)(F)F)cc1	inactive
C[C@@H]1CN([C@H](C)CO)C(=O)c2cc(NC(=O)CCC(F)(F)F)ccc2O[C@H]1CN(C)Cc1ccc(Oc2ccccc2)cc1	inactive
CC(C)NC(=O)N(C)C[C@H]1Oc2c(NS(=O)(=O)c3ccccc3)cccc2C(=O)N([C@H](C)CO)C[C@@H]1C	inactive
C[C@H]1CN([C@@H](C)CO)C(=O)c2c(c3ccccc3n2C)-c2ccccc2CO[C@H]1CN(C)S(=O)(=O)c1ccc(C(F)(F)F)cc1	inactive
C[C@H]1CN([C@@H](C)CO)C(=O)c2cc(NC(=O)Cn3cnnn3)ccc2O[C@@H]1CN(C)S(=O)(=O)c1ccc(F)cc1	inactive
COc1ccc([Si](C)(C)[C@@H]2[C@@H](CCn3cc([C@H](O)c4ccccc4)nn3)O[C@]3(C(=O)N(Cc4cccc(N5C(=O)c6cccc7cccc5c67)c4)c4ccccc43)[C@H]2C)cc1	inactive
C[C@H]1CCCCO[C@@H](CN(C)C(=O)Nc2ccccc2)[C@@H](C)CN([C@@H](C)CO)C(=O)c2cc(NS(=O)(=O)c3cccs3)ccc2O1	inactive
Cc1ccc(-c2ncns2)cc1	inactive
O=C(C[C@H]1CC[C@@H]2[C@H](COC[C@@H](O)CN2C(=O)Nc2ccc(Cl)c(Cl)c2)O1)NCc1ccc(Cl)c(Cl)c1	inactive

SMILES	cytotoxicity call
CC(C)NC(=O)N(C)C[C@H]1OCCCC[C@@H](C)Oc2ccc(NC(=O)Nc3cccc4ccccc34)cc2C(=O)N([C@H](C)CO)C[C@@H]1C	inactive
O=C(C[C@H]1CC[C@H]2[C@@H](COC[C@@H](O)CN2Cc2ccccc2F)O1)N[C@H]1CCN(Cc2ccccc2)C1	inactive
C[C@H](CO)N1C[C@H](C)[C@@H](CN(C)Cc2ccc(C(=O)O)cc2)OCCCC[C@H](C)Oc2ccc(NS(=O)(=O)c3ccccc3)cc2C1=O	inactive
C[C@@H]1CCCCO[C@@H](CN(C)Cc2ccccc2)[C@H](C)CN([C@@H](C)CO)C(=O)c2cc(NS(=O)(=O)c3ccc(Cl)cc3)ccc2O1	inactive
COc1ccc(S(=O)(=O)Nc2ccc3c(c2)C(=O)N([C@H](C)CO)C[C@H](C)[C@H](CN(C)Cc2ccc(-c4ccccc4)cc2)O3)cc1	inactive
CNCCCC1c2ccccc2C=Cc2ccccc21.Cl	active
C[C@@H]1CCCCO[C@@H](CN(C)S(=O)(=O)c2ccc(F)cc2)[C@H](C)CN([C@@H](C)CO)C(=O)c2cc(NC(=O)Nc3ccc(C(F)(F)F)cc3)ccc2O1	inactive
Cc1noc(C)c1NC(=O)Nc1ccc2c(c1)CC(=O)N([C@H](C)CO)C[C@@H](C)[C@@H](CN(C)CC1CC1)O2	inactive
Cc1ccc(S(=O)(=O)N(C)C[C@H]2OCCCC[C@H](C)Oc3ccc(NC(=O)Nc4cccc5ccccc45)cc3C(=O)N([C@H](C)CO)C[C@H]2C)cc1	inactive
CC(C)CC#Cc1ccc2c(c1)O[C@@H](CN(C)C(=O)C1CCOCC1)[C@H](C)CN([C@H](C)CO)S2(=O)=O	inactive
COCCNC(=O)C[C@@H]1CC[C@H]2[C@@H](COC[C@@H](O)CN2S(=O)(=O)c2ccccc2C)O1	inactive
COc1ccc(CNC(=O)c2cc3c(c(-c4cccc(-c5cccc(C#N)c5)c4)n2)[C@@H](CCO)N([S@](=O)C(C)(C)C)C3)cc1	inactive
CCc1nc2ccc(C(=O)NCc3ccc(OC)cc3)cn2c1N(CC)Cc1cccc(Br)c1	inactive
O=C(C[C@@H]1CC[C@H]2[C@@H](COC[C@@H](O)CN2C(=O)c2ccc3c(c2)OCO3)O1)NCCN1CCCCC1	active
COc1ccc2c3c([nH]c2c1)[C@H](CO)N(Cc1ccc(cc1)Cl)C[C@]13CCN(CC1)Cc1nccs1	inactive
C[C@@H]1CN([C@@H](C)CO)C(=O)Cc2cc(NC(=O)Cc3ccccc3)ccc2O[C@@H]1CN(C)S(=O)(=O)c1ccc(F)cc1	inactive
C[C@H]1CN([C@@H](C)CO)C(=O)Cc2cc(NC(=O)c3ccncc3)ccc2O[C@@H]1CN(C)S(=O)(=O)c1ccccc1	inactive
C[C@H]1CN([C@@H](C)CO)C(=O)Cc2cc(NC(=O)Nc3ccccc3)ccc2O[C@H]1CN(C)Cc1ccc(C(F)(F)F)cc1	active
C[C@H](CO)N1C[C@H](C)[C@@H](CN(C)S(=O)(=O)c2cccc(F)c2)Oc2ncc(C#CC3CCCC3)cc2C1=O	inactive
C[C@@H]1CN([C@@H](C)CO)C(=O)CCCn2nncc2CO[C@H]1CN(C)S(=O)(=O)c1ccc(Cl)cc1	inactive

— the antibiotic and cytotoxicity screens of Wong et al. (2023)
